The nature of assay [1]: qHTS assay to test for compound auto fluorescence at 535 nm (green) in HEK293 cells (AID 720680). On the technique in general: In qHTS, concentration-response curves come from the screen itself.
A short description of assay [2]: qHTS assay to test for compound auto fluorescence at 460 nm (blue) in HEK293 cell free culture (AID 720681). Summed up:
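Blue fluorescence (Ex 405/Em 460 nm, triamterene-equivalent) was read immediately after pin transfer of compound or DMSO into medium (DMEM, 10% FBS) without cells.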

The nature of assay [3]: qHTS assay to test for compound auto fluorescence at 535 nm (green) in HEK293 cell free culture (AID 720682). Summed up: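 Compounds were pin-transferred into cell-free DMEM with 10% FBS, and green fluorescence was read at excitation 485 nm and emission 535 nm. Intensities were expressed as fluorescein-equivalent values.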
Assay [4] can be described thus: qHTS assay to test for compound auto fluorescence at 590 nm (red) in HEK293 cell free culture (AID 720683). Summed up:
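Red-channel autofluorescence of compounds in culture medium (DMEM, 10% FBS), no cells, measured at 540/590 nm. Rose Bengal sodium is the reference fluorophore for equivalence.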

Assay [5] is described as follows: qHTS assay to test for compound auto fluorescence at 590 nm (red) in HepG2 cell free culture (AID 720684). In outline: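 Steps: dispense MEM/10% FBS medium, no cells; pin compound or DMSO vehicle; read red channel, Ex/Em 540/590 nm. Output given as Rose Bengal sodium equivalents.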
A short description of assay [6]: qHTS assay to test for compound auto fluorescence at 460 nm (blue) in HepG2 cell free culture (AID 720685). In outline: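 Compound (23 nL) or DMSO pinned into cell-free MEM with 10% FBS; blue fluorescence read at 405/460 nm excitation/emission, expressed as auto-fluorescence equivalency to triamterene.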
A short description of assay [7]: qHTS assay to test for compound auto fluorescence at 535 nm (green) in HepG2 cell free culture (AID 720686).
The nature of assay [8]: qHTS assay to test for compound auto fluorescence at 460 nm (blue) in HepG2 cells (AID 720687). Summed up: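 Blue-channel autofluorescence (Ex/Em 405/460 nm, triamterene-equivalent) was measured after 1 hr compound exposure at 37 C, 5% CO2. Cells were HepG2, plated overnight at 37 C in MEM plus 10% FBS.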
In assay [9] the target is Glucocorticoid receptor (Homo sapiens) (UniProt P04150). In words: qHTS assay to identify small molecule agonists of the glucocorticoid receptor (GR) signaling pathway (AID 720691; active = well fitted activation curve with a large enough effect in the signal ratio in the repeat runs, not every such curve was filed as active; inconclusive = weak or mixed curves, or effect the other way; inactive = no such curve, though single readings can be large or run the other way; the % refers to the signal ratio; note: potency is the fitted concentration of half-maximal effect). As to conditions: GR-bla HeLa, beta-lactamase reporter ratio, 18 h; activation: at 62.4 µM (top of the series). Summed up: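 Fluorescence intensity from LiveBLAzer B/G FRET substrate (2 h, room temperature) reports beta-lactamase expression driven by the glucocorticoid response element in GR-bla HeLa cells after 18 h compound exposure at 37 C.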
Chain of Glucocorticoid receptor (Homo sapiens) (P04150 whole entry, looked up): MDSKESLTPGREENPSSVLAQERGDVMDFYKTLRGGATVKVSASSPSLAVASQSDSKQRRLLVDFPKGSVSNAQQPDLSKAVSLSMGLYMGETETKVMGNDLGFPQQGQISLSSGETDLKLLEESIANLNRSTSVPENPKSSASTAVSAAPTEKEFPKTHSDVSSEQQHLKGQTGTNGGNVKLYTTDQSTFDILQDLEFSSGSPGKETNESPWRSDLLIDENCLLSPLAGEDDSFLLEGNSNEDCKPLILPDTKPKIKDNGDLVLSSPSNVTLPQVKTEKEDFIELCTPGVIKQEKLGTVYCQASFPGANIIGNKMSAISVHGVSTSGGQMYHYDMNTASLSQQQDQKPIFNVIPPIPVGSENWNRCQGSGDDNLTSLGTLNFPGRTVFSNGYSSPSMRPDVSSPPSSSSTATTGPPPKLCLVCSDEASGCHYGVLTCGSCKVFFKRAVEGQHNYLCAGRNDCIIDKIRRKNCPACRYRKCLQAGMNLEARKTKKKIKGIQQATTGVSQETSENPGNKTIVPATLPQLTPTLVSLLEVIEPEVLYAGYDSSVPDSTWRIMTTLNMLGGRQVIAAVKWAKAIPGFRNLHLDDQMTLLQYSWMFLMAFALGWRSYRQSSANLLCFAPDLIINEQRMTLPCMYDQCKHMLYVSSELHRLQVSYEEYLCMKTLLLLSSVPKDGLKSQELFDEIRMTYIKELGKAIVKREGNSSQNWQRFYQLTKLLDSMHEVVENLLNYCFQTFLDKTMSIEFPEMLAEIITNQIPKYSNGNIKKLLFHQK

Assay [10] is described as follows: qHTS assay for identifying genotoxic compounds that show differential cytotoxicity against isogenic chicken DT40 cell lines with known DNA damage response pathways - wild type cell line (AID 743012). Note: nearly all actives have a fitted effect of over 60% in size. Note: potency is the fitted concentration of half-maximal effect. In outline: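 Wild type DT40, 300 cells/well, ~0.5 h settle at 37 C/5% CO2; compounds in DMSO added by pintool; 40 h at 37 C/5% CO2; CellTiter-Glo, 30 min RT; luminescence.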

A short description of assay [11]: qHTS assay for identifying genotoxic compounds that show differential cytotoxicity against isogenic chicken DT40 cell lines with known DNA damage response pathways - Rev3 mutant cell line (AID 743014). Note: potency is the fitted concentration of half-maximal effect; nearly all actives have a fitted effect of over 55% in size.
Assay [12] in a line: qHTS assay for identifying genotoxic compounds that show differential cytotoxicity against isogenic chicken DT40 cell lines with known DNA damage response pathways - Rad54/Ku70 mutant cell line (AID 743015). Note: nearly all actives have a fitted effect of over 60% in size. Note: potency is the fitted concentration of half-maximal effect.
The nature of assay [13]: qHTS assay to identify small molecule antagonists of the glucocorticoid receptor (GR) signaling pathway - cell viability counter screen (AID 720693). Note: nearly all actives have a fitted effect of over 55% in size.
Assay [14] in a line: qHTS assay to identify small molecule antagonists of the androgen receptor (AR) signaling pathway - cell viability counter screen (AID 743033; note: nearly all actives have a fitted effect of over 45% in size).
Assay [15] can be described thus: qHTS assay to identify small molecule antagonists of the androgen receptor (AR) signaling pathway using the MDA cell line - cell viability counter screen (AID 743041; note: nearly all actives have a fitted effect of over 45% in size). In outline:
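Cells were plated at 3,000 per well and left 5 h. Compounds in DMSO were then pinned in, followed by R1881. After 16 h at 37C, CellTiter-Fluor fluorescence gave viability.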

Assay [16] concerns the target Androgen receptor (Homo sapiens) (UniProt P10275). In words: qHTS assay to identify small molecule agonists of the androgen receptor (AR) signaling pathway (AID 743036; active = well fitted activation curve with a large enough effect in the signal ratio in the repeat runs, with a control signal flat, not every such curve was filed as active; inconclusive = weak or mixed curves, or effect the other way; inactive = no such curve, though single readings can be large or run the other way; the % refers to the signal ratio). In outline:
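Activation was read as beta-lactamase FRET signal from LiveBLAzer B/G substrate, added for 2 h at room temperature. Before that, GeneBLAzer AR-UAS-bla GripTite (HEK293) cells had 16 h compound exposure at 37C.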

For assay [17] the target is unchanged. The assay can be described thus: qHTS assay to identify small molecule agonists of the androgen receptor (AR) signaling pathway using the MDA cell line (AID 743040; note: nearly all actives have a fitted effect of over 20% in size; note: potency is the fitted concentration of half-maximal effect). Summed up:
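Cells plated, 5 h at 37C/0% CO2; compound or DMSO pinned; 16 h at 37C; ONE-Glo added; luminescence measured after 30 min at room temperature. Reporter line: MDA-kb2 with MMTV-luciferase responsive to AR and GR.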

Assay [18] shares this target. In words: qHTS assay to identify small molecule antagonists of the androgen receptor (AR) signaling pathway using the MDA cell line (AID 743042; note: nearly all actives have a fitted effect of over 55% in size). Summed up: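 Antagonist mode: compounds plus R1881 agonist added to MDA-kb2 AR-luc cells, incubated 16 h at 37C. Luciferase reporter luminescence quantified, with multiplexed CellTiter-Fluor readout for cell viability.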

For assay [19] the target is unchanged. The assay can be described thus: qHTS assay to identify small molecule antagonists of the androgen receptor (AR) signaling pathway (AID 743035; active = well fitted inhibition curve with a large enough effect in the signal ratio in the repeat runs, not every such curve was filed as active; inconclusive = weak or mixed curves, or effect the other way; inactive = no such curve, though single readings can be large or run the other way; the % refers to the signal ratio; note: potency is the fitted concentration of half-maximal effect). In outline: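 Fluorescence from a beta-lactamase FRET substrate (LiveBLAzer B/G, 2 h, room temperature) measured inhibition of R1881-stimulated signaling in GeneBLAzer AR-UAS-bla HEK293 cells exposed to compound for 16 h at 37C.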

SMILES strings stand for the structures. Active and inactive are the calls of the source. Unless noted, calls come from the whole dose curve; as a rule, active = well fitted curve in the direction sought with a large enough effect in the repeat runs; inconclusive = weak or mixed curves; inactive = no such curve, though single readings can be large; an effect the other way counts as inactive or inconclusive.

Chain of Androgen receptor (Homo sapiens) (P10275 whole entry, looked up): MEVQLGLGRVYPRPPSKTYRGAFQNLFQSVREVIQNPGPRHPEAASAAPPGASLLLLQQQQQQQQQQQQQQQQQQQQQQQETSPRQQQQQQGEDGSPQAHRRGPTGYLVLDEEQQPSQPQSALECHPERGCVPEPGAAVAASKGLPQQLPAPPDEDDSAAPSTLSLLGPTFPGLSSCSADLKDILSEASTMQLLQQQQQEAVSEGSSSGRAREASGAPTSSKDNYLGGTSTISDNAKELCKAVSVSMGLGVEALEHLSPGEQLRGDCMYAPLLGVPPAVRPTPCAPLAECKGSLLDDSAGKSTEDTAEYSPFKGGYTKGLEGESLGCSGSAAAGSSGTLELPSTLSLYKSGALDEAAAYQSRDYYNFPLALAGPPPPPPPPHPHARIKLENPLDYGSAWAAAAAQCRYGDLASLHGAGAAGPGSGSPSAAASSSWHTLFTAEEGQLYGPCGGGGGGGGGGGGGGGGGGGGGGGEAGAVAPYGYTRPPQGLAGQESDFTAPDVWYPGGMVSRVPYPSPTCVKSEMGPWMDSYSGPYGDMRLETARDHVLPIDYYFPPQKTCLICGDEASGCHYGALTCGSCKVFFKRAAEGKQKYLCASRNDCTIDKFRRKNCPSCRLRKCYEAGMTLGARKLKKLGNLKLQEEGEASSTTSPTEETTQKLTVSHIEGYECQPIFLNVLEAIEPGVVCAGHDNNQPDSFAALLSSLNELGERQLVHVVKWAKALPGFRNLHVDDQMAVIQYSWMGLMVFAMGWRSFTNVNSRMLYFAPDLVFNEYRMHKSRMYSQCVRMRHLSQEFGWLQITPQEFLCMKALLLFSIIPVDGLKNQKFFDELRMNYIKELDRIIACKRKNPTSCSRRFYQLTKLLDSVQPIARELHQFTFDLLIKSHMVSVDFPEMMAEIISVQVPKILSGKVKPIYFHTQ

Turning to `C=CCNC1=C2C[C@@H](C)C[C@H](OC)[C@H](O)[C@@H](C)/C=C(\C)[C@H](OC(N)=O)[C@@H](OC)/C=C\C=C(/C)C(=O)NC(=CC1=O)C2=O`, the Potency result in assay [1], in [2], in [3], in assay [4], in assay [5] and in [7] was “inactive” each time. For the same compound, in [9], the Potency result is “inactive”. In addition, the compound was called inactive in assay [6] and in [8]. Further, the Potency in assay [10] is 335 nM (active); in assay [11], 473 nM (active); in [12], 376 nM (active).
`C=C1CC2C3CCC4=CC(=O)C=C[C@]4(C)[C@@]3(F)[C@@H](O)C[C@]2(C)[C@@]1(O)C(=O)COC(C)=O` (some centres undefined): the Potency result in [1], in assay [2], in [3], in assay [4], in assay [5] and in [7] was “inactive” each time. Also, the Potency result in assay [13], in assay [12], in assay [14] and in assay [15] was “inactive” in each case. The compound was classed as inactive in assay [6] and in assay [8]. In assay [9], the Potency is 15.1 nM (active).
Consider `CC(=O)O[C@H]1CC[C@@]2(C)C(=CC[C@H]3[C@@H]4CC[C@H](C(C)=O)[C@@]4(C)CC[C@@H]32)C1`, for which the Potency entry in [1], in [2], in assay [3], in assay [4], in [5] and in assay [7] was “inactive” in each case. In addition, the Potency result in assay [9], in assay [13], in [10], in [12] and in assay [14] was “inactive” each time. Moreover, the compound was classed as inactive in [6] and in assay [8].
With `CCCCCCCCCCCCCCCCCCCCCC(=O)Nc1ccn([C@@H]2O[C@H](CO)[C@@H](O)[C@@H]2O)c(=O)n1`, the Potency entry in assay [1], in [2], in assay [3], in assay [4], in assay [5] and in assay [7] was “inactive” throughout. In addition, the Potency entry in [9], in assay [13], in assay [16], in [17], in assay [15] and in [18] was “inactive” each time. For the same compound, the outcome in assay [6] and in assay [8] was inactive. For the same compound, the results for the Potency in assay [10], in assay [11] and in assay [12] were 18800 nM (active), 23700 nM (active) and 26600 nM (active), respectively.
Regarding `CCOC(=O)O[C@]1(C(=O)COC(=O)CC)CC[C@H]2[C@@H]3CCC4=CC(=O)C=C[C@]4(C)[C@H]3[C@@H](O)C[C@@]21C`, the Potency result in [1], in assay [2], in [3], in assay [4], in [5] and in assay [7] was “inactive” in each case. The Potency result in [13], in [10], in assay [15] and in [18] was “inactive” throughout. Also, the outcome in assay [6] and in assay [8] was inactive. Moreover, the Potency in [9] is 28.8 nM (active); in assay [19], 2040 nM (active); in [17], 50.7 nM (active).
Turning to `C[C@@H]1C[C@H]2[C@@H]3CCC4=CC(=O)C=C[C@]4(C)[C@@]3(F)[C@@H](O)C[C@]2(C)[C@@]1(O)C(=O)COC(=O)c1cccc(S(=O)(=O)O)c1`, the Potency result in assay [1], in assay [2], in assay [3], in [4], in assay [5] and in assay [7] was “inactive” in each case. For the same compound, the Potency entry in assay [13], in [10], in assay [12], in assay [14], in assay [15] and in assay [18] was “inactive” each time. Also, the result in assay [6] and in [8] was inactive. For the same compound, the Potency is 338 nM [inconclusive] (active) in assay [9] and 84.1 nM (active) in [17].
Consider `COc1ccc2c(c1)N(C[C@H](C)CN(C)C)c1ccccc1S2`, for which the Potency result in assay [1], in assay [2], in assay [3], in assay [4], in assay [5] and in [7] was “inactive” in each case. Further, the Potency entry in [9], in [13] and in [15] was “inactive” each time. Moreover, the call in [6] and in assay [8] was inactive. In addition, the Potency in assay [10] and in assay [11] was 11400 nM (active) each time.

The values are drawn from PubChem BioAssay (Tox21).
